Measurements: PubChem BioAssay (NCI)
The panel holds about 83,000 compounds, 20% with a hit somewhere; the sample as a whole holds those more often.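 Each cell line was grown in a 96-well plate and treated with one concentration of compound for 48 hours. Values below 10 were considered active.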 Activity calls are given as the source filed them.

Key:
Test in all cases: NCI-60 one-dose screen, 48 h (100 = growth as untreated, 0 = no growth, -100 = all killed)
Settings in all cases: 10 µM unless noted
[1] = test system: DU-145 prostate
[2] = test system: K-562 leukemia
[3] = test system: MALME-3M melanoma
[4] = test system: MDA-MB-231 breast
[5] = test system: SF-268 CNS
[6] = test system: SF-295 CNS
[7] = test system: SF-539 CNS
[8] = test system: UACC-257 melanoma

Measured: growth

CCC1=Cc2cc(OC)ccc2OC12C=Cc1cc(OC)ccc1O2 (stereo not drawn)
inactive: [1] 19.9% | [2] 12.6% | [3] 58.4% | [4] 34.9% | [5] 39.2% | [6] 15.7% | [8] 79.6%
active: [7] -23.7%

NC(N)=Nc1ccc(Oc2cccc(NC(N)=Nc3ccc(Cl)c(C(F)(F)F)c3)c2)cn1
inactive: [1] 63.7% | [2] 19.7% | [3] 57.9% | [4] 43.8% | [5] 19.6% | [6] 40.7% | [7] 36.6% | [8] 61.2%

Cc1ccc(NC(=S)NNC(=S)Nc2ccc(C)cc2)cc1
inactive: [1] 106% | [2] 96.6% | [3] 103% | [4] 106% | [5] 108% | [6] 102% | [7] 110% | [8] 117%

COC(=O)C1(C)CCC[C@]2(C)[C@H]3C[C@H]4C(C(C)C)=C[C@]3(CC[C@@H]12)[C@H]1[C@@H]4[C@@H](OC(=O)c2ccco2)CC[C@@H]1OC(=O)c1ccco1 (stereo partly drawn)
inactive: [1] 113% | [2] 104% | [3] 108% | [4] 101% | [5] 108% | [6] 98.3% | [7] 103% | [8] 110%

NC(N)=Nc1ccc(Oc2ccc(Nc3ccc(Cl)c(C(F)(F)F)c3)cc2)cc1
inactive: [1] 39% | [3] 61.7% | [4] 28.4% | [5] 39% | [6] 22.3% | [7] 25.5% | [8] 68.3%
active: [2] 7.03%

CC/C(=C/c1c(O)cccc1OC)c1ccc2c(OC)cccc2[o+]1
inactive: [1] 112% | [2] 96.6% | [3] 105% | [4] 102% | [5] 100% | [6] 98.5% | [7] 98.5% | [8] 101%

Cc1ccc2c(c1)Oc1nc(N)c(C#N)c(N)c1C2Sc1ccc(F)cc1 (stereo not drawn)
active: [1] -98.9% | [2] -13.6% | [3] -91.9% | [4] -92.5% | [5] -81.6% | [6] -96.9% | [7] -99% | [8] -94.4%

Cn1ccnc1C(=O)/C=C/c1ccc(CNC(=O)c2c(F)c(F)c(F)c(F)c2F)cc1
inactive: [1] 17.7% | [2] 21.1% | [3] 97% | [4] 30.3% | [5] 29.4% | [6] 90.4% | [8] 77%
active: [7] 2.82%

CCCCCc1ccc(S(=O)(=O)Nc2cccc(-c3csc(NC(=O)CN4CCN(CCO)CC4)n3)c2)cc1
inactive: [1] 86.5% | [2] 19.6% | [3] 32.3% | [4] 76.7% | [5] 76.8% | [6] 77% | [7] 83.6% | [8] 85.4%

O=C(NNc1nc2cc(F)ccc2n2c(CN3CC4CNCC4C3)ccc12)c1cnccn1 (stereo not drawn)
inactive: [1] 27.5% | [2] 15.6% | [3] 18.9% | [4] 39.5% | [5] 22.3% | [7] 15.1% | [8] 13.7%
active: [6] 2.89%

COc1ccc2c(c1)c(CC(=O)[Se]CC#N)c(C)n2C(=O)c1ccc(Cl)cc1
inactive: [2] 14.5% | [5] 35.6%
active: [1] -37.1% | [3] 6.79% | [4] 9.39% | [6] -11.7% | [7] 9.61% | [8] -10%

Cn1ccnc1C(=O)/C=C/c1ccc(CNC(=O)c2ccc(F)cc2)cc1
active: [5] 9.43% | [7] -20%
inactive: [1] 13.2% | [2] 11.3% | [3] 84% | [4] 11% | [6] 49.1% | [8] 80.6%

COc1ccccc1-n1cc(C#N)c(N)c1C(=O)c1ccc(Cl)cc1
inactive: [1] 93.8% | [2] 20.8% | [3] 59.5% | [4] 68.2% | [5] 85.2% | [6] 78.8% | [7] 91.8% | [8] 87.5%

Cc1ccc(-n2cc(/C=C/C(=O)c3ccc(O)cc3)c(-c3ccc(S(C)(=O)=O)cc3)n2)cc1
inactive: [1] 82.8% | [2] 17.8% | [3] 44.9% | [4] 67.7% | [5] 85.9% | [6] 87.3% | [7] 60.2% | [8] 93.5%

CC1=NC2=NC(=O)/C(=C3/N=C(C)C=C(c4ccccc4)N3N)NN2C(c2ccccc2)=C1
inactive: [1] 105% | [2] 101% | [3] 44.3% | [4] 72.2% | [5] 103% | [6] 106% | [7] 100% | [8] 109%

C=C(C=O)[C@@H]1CC[C@]2(C)[C@H](C(=O)C=C3[C@H]4C[C@](C)(C(=O)OC)CC[C@]4(C)CC[C@]32C)[C@@]1(C)CCC#N
active: [1] 6.32% | [2] 5.75% | [3] -49.8% | [4] -19% | [7] -29.1% | [8] -13.6%
inactive: [5] 32% | [6] 28.4%

CCOc1ccccc1NC1=C(Cl)C(=O)c2nc(C)ccc2C1=O
inactive: [5] 32.8% | [6] 90.7%
active: [1] -85% | [2] 1.26% | [3] -71.4% | [4] -63.6% | [7] -37.3% | [8] -88.3%

O=C1[C@@H]2Cc3c([nH]c4ccccc34)[C@H](c3c(Cl)cccc3Cl)N2C(=O)CN1C1CCN(CC2CCCCC2)CC1
inactive: [1] 34.4% | [3] 80.6% | [4] 50% | [5] 75.2% | [6] 105% | [7] 68.8% | [8] 91.4%
active: [2] 1.73%

Cn1ccnc1C(=O)/C=C/c1ccc(NC(=O)c2c(F)c(F)c(F)c(F)c2F)cc1
inactive: [1] 106% | [2] 80.7% | [3] 104% | [4] 108% | [5] 96% | [6] 106% | [7] 108% | [8] 113%

O=C1CCC(N2C(=O)c3ccc(NS(=O)(=O)c4ccccc4OC(F)(F)F)cc3C2=O)C(=O)N1 (stereo not drawn)
active: [3] 7.28% | [4] 6.46%
inactive: [1] 108% | [2] 65.8% | [5] 43.2% | [6] 56.9% | [7] 79.7% | [8] 107%

NC(N)=Nc1ccc(Oc2cccc(NC(N)=Nc3ccc(Br)cc3)c2)cn1
inactive: [1] 80.4% | [2] 52.4% | [3] 69.8% | [4] 76.8% | [5] 28.2% | [6] 44.4% | [7] 48.7% | [8] 77.9%

CC(c1ccccc1)N1CSc2nc3ncncc3n2C1 (stereo not drawn)
inactive: [1] 33.3% | [2] 20.9% | [3] 38.2% | [4] 32.7% | [5] 28.4% | [6] 21.6% | [7] 23.5% | [8] 44.5%

CCCCCc1ccc(S(=O)(=O)Nc2cccc(-c3csc(NC(=O)CNCCN(C)C)n3)c2)cc1
inactive: [1] 84.8% | [3] 74% | [4] 93.5% | [5] 78.6% | [6] 95.5% | [7] 91.1% | [8] 96.1%
active: [2] 9.48%

C=CCn1c(SCC(=O)Nc2ccc(C(=O)/C=C/c3ccc(C)cc3)cc2)nnc1-c1c[nH]c2ccccc12
inactive: [1] 98.4% | [2] 61.1% | [3] 95% | [4] 89% | [5] 79.4% | [6] 66.9% | [7] 90.9% | [8] 112%

O=C(c1ccc(O)cc1)[C@@H]1CN[C@@]2(C(=O)Nc3ccccc32)[C@H]1c1ccc(F)cc1
inactive: [1] 111% | [2] 88% | [3] 98.5% | [4] 93.6% | [5] 97.7% | [6] 101% | [7] 93.7% | [8] 114%

ClC(Cl)c1nc(-c2ccco2)n2nc(-c3ccccc3)cc2n1
inactive: [2] 50.6% | [3] 107% | [5] 24.3% | [8] 54%
active: [1] -24.8% | [4] -11.1% | [6] -15.4% | [7] -7.97%

N=c1c2cc(-c3ccccc3)oc2ncn1/N=C/c1ccc(Cl)cc1
inactive: [1] 38.8% | [2] 78.7% | [3] 38.5% | [4] 96.3% | [5] 76.3% | [6] 93.1% | [7] 82.7% | [8] 95.1%

O=C(NNc1nc2cc(F)ccc2n2c(CO)ccc12)c1cnccn1
active: [2] 8.85% | [6] 3.48% | [7] 3.67% | [8] -1.53%
inactive: [1] 22.7% | [3] 10.5% | [4] 35.9% | [5] 20.3%

C#Cc1ccc(C(=O)NCc2ccc(/C=C/C(=O)c3nccn3C)cc2)cc1
inactive: [1] 21% | [2] 18.8% | [3] 69.5% | [4] 16.1% | [5] 13.5% | [6] 20.7% | [8] 67.7%
active: [7] -17%

CC1(C)CC[C@]23CC[C@]4(C)[C@H](CC[C@@H]5[C@@]6(C)CCCN(CO)C(C)(C)[C@@H]6CC[C@]54C)[C@H]2[C@H]1OC3
inactive: [1] 50.7% | [3] 101% | [4] 65.9% | [5] 97.5% | [6] 112% | [7] 84.6% | [8] 110%
active: [2] 2.86%

O=C(NNc1nc2cc(F)c(F)cc2n2c(CN3CC4CNCC4C3)ccc12)c1cnccn1 (stereo not drawn)
inactive: [1] 22.1% | [2] 14.1% | [4] 39.6% | [5] 15.8%
active: [3] 7.02% | [6] 5.87% | [7] 8.64% | [8] 7.77%
